# High-throughput results: PubChem, National Center for Advancing Translational Sciences (NCATS)
# Vif-A3F inh – inhibitors of Vif-A3F interaction | HeLa A3F-eYFP + Vif (tagged APOBEC3F with the HIV-1 protein that degrades it), YFP fluorescence increase | Potency, µM (titrated, usually from 46.1 µM) | actives 0.2% (n = 390,000) | AID 602313; further: nearly all actives have a fitted effect of over 65% in size
#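 HeLa cells stably expressing A3F-eYFP plus Vif, plated and incubated overnight at 37 deg C, then exposed to compounds overnight at 37 deg C. Blocked degradation read as raised yellow fluorescence (Ex 488/Em 500-530).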
# Vif-A3G inh – blocks the Vif interaction with human APOBEC3G; Q9HC16; HeLa A3G-eYFP + Vif (tagged APOBEC3G with the HIV-1 protein that degrades it), YFP fluorescence, overnight; Potency, µM (series often up to 46.1 µM), most hits filed as inhibitors; actives 0.076% (n = 410,000); further: nearly all actives have a fitted effect of over 60% in size
#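 HeLa cells stably expressing Vif and C-terminally eYFP-tagged A3G, seeded overnight at 37 deg C, then exposed to compound by pintool overnight at 37 deg C. Rise in yellow fluorescence (Ex 488/Em 500-530, Acumen) marks blocked Vif-driven A3G degradation.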
# TSG101-PTAP inh – blocks PTAP/TSG101 interaction to inhibit HIV-1 budding. Potency, µM (series often up to 115 µM), usual class: inhibitors. Fluorescence polarization, FITC-PTAP peptide / Tsg101 binding. AID 493005. 340,000 tested, under 10 active; active means well fitted inhibition curve with a large enough effect in the main read-out, with a control signal flat, not every such curve was filed as active; inconclusive means small, poorly fitted or top-dose-only effect, or effect the other way, or a change in a side signal; inactive means no such curve, though single readings can be large or run the other way
#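 Steps: Tsg101 binding domain dispensed (10 uM final), compounds pinned in DMSO, FITC-labeled PTAP-motif peptide added (50 nM final); after 20 min binding at room temperature, polarization measured.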
# ALOX12 inh – inhibitors of human 12S-lipoxygenase ALOX12; Potency, µM (top dose mostly 108 µM), usual class: inhibitors; P18054; AID 1671190; purified 12hLO, xylenol orange hydroperoxide absorbance; actives 1.1% (n = 580,000)
# Target sequence (P18054 whole entry, looked up): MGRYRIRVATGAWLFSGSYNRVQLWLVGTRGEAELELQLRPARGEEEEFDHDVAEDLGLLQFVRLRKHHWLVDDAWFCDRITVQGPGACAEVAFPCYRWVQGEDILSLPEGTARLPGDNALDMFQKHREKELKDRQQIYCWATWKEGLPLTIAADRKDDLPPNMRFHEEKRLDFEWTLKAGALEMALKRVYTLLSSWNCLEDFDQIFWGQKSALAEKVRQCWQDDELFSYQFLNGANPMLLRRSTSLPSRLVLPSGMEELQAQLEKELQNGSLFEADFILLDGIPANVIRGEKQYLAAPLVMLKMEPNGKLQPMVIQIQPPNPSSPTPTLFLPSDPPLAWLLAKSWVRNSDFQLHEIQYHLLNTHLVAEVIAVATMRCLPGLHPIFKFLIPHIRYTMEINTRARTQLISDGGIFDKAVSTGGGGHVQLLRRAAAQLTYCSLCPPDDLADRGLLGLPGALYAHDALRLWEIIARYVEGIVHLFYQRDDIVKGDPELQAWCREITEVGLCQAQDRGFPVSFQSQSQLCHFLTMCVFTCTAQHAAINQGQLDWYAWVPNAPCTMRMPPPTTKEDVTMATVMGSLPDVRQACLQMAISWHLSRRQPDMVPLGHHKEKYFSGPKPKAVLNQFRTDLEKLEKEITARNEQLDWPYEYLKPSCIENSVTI
#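 Hydroperoxide product was detected by ferrous iron/xylenol orange as the 573 to 405 nm absorbance ratio. Arachidonic acid at 40 uM (final) was turned over for 30 min at room temperature by 150 nM human 12hLO, pH 7.0 Hepes buffer, after 15 min compound preincubation.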
# S-ASM inh – inhibitors of human secretory acid sphingomyelinase; P17405; placental ASM, HMU-PC fluorogenic substrate, 60 min; Potency, µM (doses to about 57.5 µM), hits mostly inhibitors; actives 0.006% (n = 340,000)
#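 Fluorescence read-out (Ex 386 nm, Em 447 nm) after stopping the reaction at pH 10. Enzyme: ASM from human placenta; substrate HMU-PC0, 9 uM final; 60 min, 37 °C. Compound preincubation 10 min, ambient temperature.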
# Akt phos inh – inhibitors of Akt phosphorylation. Neuro2A IGF-stimulated pAkt S473 HTRF, 20 min; hits give low values. activity change, % for hits at 50 µM. actives 0.32% (n = 360,000); in the data active means activity change below about -80%; inconclusive means mostly about -51% to -80%
#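 Neuro2A cells in DMEM with 0.5% FBS, overnight at 37 deg C, given compound at single 50 µM final, then IGF (6 nM final) for 20 min at 37 deg C. Lysed; phospho-Akt Ser473 by HTRF after 24 h, 665/615 ratio.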
# Numbers stand for hits; – = inactive; ? = inconclusive; · = no result shown; ! = not active in a repeat. The list is not random: actives were taken first. Their share in the collection is about 1.4%. Unless noted, the call rests on the fitted dose curve; in most records, active means well fitted curve in the direction sought with a large enough effect; inconclusive means small, poorly fitted or top-dose-only effect, or another doubt; inactive means no such curve, though single readings can be large; an effect the other way counts as inactive or inconclusive.
SMILES,Vif-A3F inh,Vif-A3G inh,TSG101-PTAP inh,ALOX12 inh,S-ASM inh,Akt phos inh
O=C1NCc2ccccc2CC12CCCN(Cc1ccnc3ccccc13)C2 (stereo unspecified),·,·,·,22µM,·,·
COc1ccc(N=Cc2c(O)n(-c3cccc(C)n3)c(=O)c3ccccc23)cc1,–,–,–,?,–,–
Cc1ccc(S(=O)(=O)Nc2ccccc2O)cc1,·,·,·,–,·,–
Fc1ccc(/C=C2\CCCC3=C2N=C2SC=C(c4ccccc4)N2C3c2ccc(F)cc2)cc1 (stereo unspecified),·,·,·,22µM,·,·
N#C/C(=C/c1ccc(N2CCCCCC2)o1)c1ccc(F)cc1,28µM,?,?,·,–,–
Cc1ccccc1OCC(=O)NNC(=O)c1ccc(-c2ccccc2)cc1,–,–,–,–,–,-83%
O=C(/C=C/c1ccc(C(F)(F)F)cc1)c1cccc(N2CCCC2=O)c1,·,·,·,–,·,·
CCN(CC(=O)Nc1ccccc1-c1ccccc1)Cc1nc2ccccc2c(=O)[nH]1,–,7.1µM,–,–,–,–
CCOC(=O)C1=C(O)/C(=C\c2cc(C)n(-c3ccccc3F)c2C)N=C1C,–,–,–,?,–,–
CCc1ccc(C(=O)/C=C/c2ccc([N+](=O)[O-])o2)cc1,?,?,–,?,–,–
CCOC(=O)c1sc2nc(CSc3ccccc3)nc(N3CCCN(C)CC3)c2c1C,–,–,–,5.6µM,–,–
CC(C)c1ccc(S(=O)(=O)Nc2ccc(SC(F)F)cc2)cc1,–,–,–,?,–,–
COc1ccc(Br)c2c1/C(=N/OC(=O)c1cccc3ccccc13)CC2,·,·,·,–,·,·
CN(C)C(=O)c1cnc(Cc2c[nH]c3ccccc23)c(I)c1,·,·,·,14µM,·,·
COCCN1CCNc2nc(COc3cccc(C#N)c3)n(Cc3ccccc3)c2C1=O,·,·,·,–,·,·
O=S(=O)(Nc1ccc(Nc2ccccc2)cc1)c1ccc(F)cc1,–,–,–,–,–,–
Cc1cc(NC(=O)COc2ccc3c(C(C)C)cc(=O)oc3c2)no1,·,·,·,–,·,·
CCOC(=O)N1CCC(=NNc2nc3ccccc3s2)CC1,–,–,–,–,–,–
Cc1ccc2oc(-c3ccc(Cl)cc3)nc2c1,·,·,·,–,·,·
CC(O)(c1ccc(F)c(F)c1)c1nc(-c2csc3ccccc23)cs1 (stereo unspecified),·,–,·,44.7µM,·,–
COc1ccc2nc(N3CCCC3)c(C#N)cc2c1,11µM,–,?,?,–,–
O=C(CSc1ccc(-c2nc3ccccc3[nH]2)cn1)Nc1ccc(S(=O)(=O)N2CCCC2)cc1,–,–,–,–,–,–
Cc1sc(NC(=O)CSc2nnc(-c3ccc(F)cc3)o2)c(C#N)c1C,–,–,–,–,–,-108%
CCC(=O)Nc1cccc(NC(=O)c2ccc3c(c2)OCCO3)c1,–,–,–,?,–,–
O=C(NC[C@H]1O[C@@H](CC(=O)N2CCc3ccccc32)[C@H](O)[C@@H]1O)Nc1cccc(F)c1,·,·,·,–,·,·
SMILES,Vif-A3F inh,Vif-A3G inh,TSG101-PTAP inh,ALOX12 inh,S-ASM inh,Akt phos inh
O=C(CSc1nnc(-c2ccccn2)n1Cc1ccco1)c1ccc(Cl)cc1,–,–,–,?,–,-109.8%
O=C(NCCSCc1ccsc1)C1CC1,·,·,·,–,·,·
c1csc(CNc2nc(-c3ccoc3)nc3ccccc23)c1,·,·,·,10µM,·,·
CN(C)C1(CN=Cc2cc(Cl)cc([N+](=O)[O-])c2O)CCCCC1,–,–,–,18µM,–,–
COc1ccc(-n2c(=O)c3ccccc3n(CC(=O)NC3CCCC3)c2=O)cc1,–,–,–,–,–,-105.2%
COc1ccc(C2CC3(CC(C)(C)NC(=S)N3)Oc3cc(O)cc(C)c32)cc1OC (stereo unspecified),–,–,–,?,–,–
